Laboratory results taken from PubChem BioAssay (NCATS).
Records with an inconclusive call do not appear. Entries that show only a call come without a potency. The source made the active and inactive calls. Calls follow the shape of the dose curve; as a rule, active = well fitted cell-killing curve with a large enough effect in the repeat runs; inconclusive = weak or mixed curves, or effect the other way; inactive = flat fitted curve, though single readings scatter.

Experiment: qHTS assay for small molecule antagonists of the retinoid-related orphan receptor gamma (ROR-gamma) signaling pathway - cell viability counter screen (AID 720652);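 also: compound exposure lasted 16 hr before ATP read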
Conditions: RORgamma reporter cell line viability counter screen; series mostly up to 92.2 µM
Description: National Center for Advancing Translational Sciences [NCATS]
NIH Chemical Genomics Center [NCGC]
National Institutes of Environmental Health Sciences [NIEHS]
National Toxicology Program [NTP]
Nuclear steroid hormone receptors are involved in many biological processes including inflammatory responses, cell proliferation, and apoptosis. Environmental factors or compounds disrupting these nuclear receptor pathways and gene expression may promote susceptibility to immunotoxicants and autoimmune diseases. One important group of these expression factors are the retinoid-related orphan receptors. To assess compounds that may interfere with the retinoid-related orphan receptor gamma (ROR-gamma) transcription factor, a cell-based luciferase assay was used.
The CHO cell-based assay utilizes a TET-inducible ROR expression factor and ROR response element-LUC reporter gene. Reporter activity was induced using doxycycline and measured after 16hr incubation. Luminescence was read using Viewlux (PerkinElmer), where a decrease in reporter activity would show a decrease in luminescence. The cytotoxicity of the compounds against ROR response-Luc reporter gene cell line was quantified by measuring the intracellular ATP content.
1,000 cells in 4 uL/well were dispensed into white wall/solid bottom 1536-well plates using a Multidrop Combi (Thermo Scientific) dispenser. Following incubation at 37 C and 5% CO2 for 5 hr, 23 nL compound or DMSO vehicle were transferred by a pin tool, then the plates were treated with 1 ul doxycycline to induce reporter gene activity. After 16 hr incubation at 37 C and 5% CO2, 5 uL/well of CellTiter-Glo reagent (Promega) was then added to each plate using a Flying Reagent Dispenser and incubated at room temperature for 30 min. The luminescence intensity was quantified on a ViewLux plate reader (PerkinElmer).
Potency is read from the fitted curve at half-maximal effect.

SMILES | Potency
COc1cc(CNC(=O)CCCC/C=C/C(C)C)ccc1O | inactive
Nc1nc2ccc([N+](=O)[O-])cc2s1 | inactive
CCCOC(=O)c1ccc(O)cc1 | inactive
c1ccc2sc(SSc3nc4ccccc4s3)nc2c1 | inactive
CCCCCCCCCCCCCCCCCC(=O)O | inactive
O=C(O)/C=C\C(=O)O | inactive
CN(C)CCC(c1ccc(Cl)cc1)c1ccccn1 (stereo not drawn) | inactive
C#C[C@]1(O)CC[C@H]2[C@@H]3CCc4cc(O)ccc4[C@H]3CC[C@@]21C | inactive
CN(C)c1ccc(N=NS(=O)(=O)O)cc1 | inactive
S=c1[nH]c2ccccc2s1 | inactive
Nc1ccc([N+](=O)[O-])cc1O | inactive
CN(C)c1ccc(C(=C2C=CC(=[N+](C)C)C=C2)c2ccccc2)cc1 | 2.37 µM (active)
N=C1N=C(N)c2cc3ccccc3cc21 | 42.2 µM (active)
NCCO | inactive
Nc1ccc(O)c(C(=O)O)c1 | inactive
O=C(O)c1cc(O)c(O)c(O)c1 | inactive
CN1CCC[C@H]1c1cccnc1 | inactive
Nc1ccc(O)c([N+](=O)[O-])c1 | inactive
